Screens: PubChem BioAssay, National Center for Advancing Translational Sciences (NCATS)
A selection: hits, their analogues and other compounds. The true share with any hit is near 1.9%.
TDP-43 yeast inh = qHTS of TDP-43 Inhibitors | TDP-43 expressing yeast growth rescue, BacTiter-Glo, 24 h | Potency, µM (series often up to 46.1 µM), hits mostly activators | actives 1.8% (n = 410,000) | AID 652104, 2013; note: nearly all actives have a fitted effect of over 50% in size
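Readout is BacTiter-Glo luminescence of cell growth, so inhibitors register as activators. TDP-43-expressing yeast at OD600=0.02 in galactose medium, after raffinose pregrowth to mid-log, were incubated with compound for 24 hr at 30 deg C.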
PTHR1 ag = qHTS for PTHR1 Agonists: Primary Screen; actives 0.075% (n = 410,000); Potency, µM (highest dose often 115 µM), actives largely listed as activators; HEK293 GP2 PTHR1 cells, GloSensor cAMP luminescence, 1 h; note: nearly all actives have a fitted effect of over 55% in size
Target sequence (Q03431 whole entry, looked up): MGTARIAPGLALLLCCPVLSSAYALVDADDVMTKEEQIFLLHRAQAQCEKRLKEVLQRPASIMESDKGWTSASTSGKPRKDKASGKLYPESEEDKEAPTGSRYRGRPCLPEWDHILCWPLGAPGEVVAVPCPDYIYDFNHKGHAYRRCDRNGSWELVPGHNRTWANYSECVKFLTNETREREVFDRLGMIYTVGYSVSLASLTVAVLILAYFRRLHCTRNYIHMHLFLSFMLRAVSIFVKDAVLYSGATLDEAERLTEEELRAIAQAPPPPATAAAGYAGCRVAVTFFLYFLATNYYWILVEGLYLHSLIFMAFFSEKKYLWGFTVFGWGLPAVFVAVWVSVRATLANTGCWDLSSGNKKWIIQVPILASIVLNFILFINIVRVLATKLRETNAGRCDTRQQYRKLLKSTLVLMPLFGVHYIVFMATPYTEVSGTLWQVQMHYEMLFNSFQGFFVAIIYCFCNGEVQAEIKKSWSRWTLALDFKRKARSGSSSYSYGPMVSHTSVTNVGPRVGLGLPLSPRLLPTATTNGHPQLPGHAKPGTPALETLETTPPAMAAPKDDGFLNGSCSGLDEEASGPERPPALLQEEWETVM
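HEK-293-derived GP2 cells expressing PTHR1 and a GloSensor cAMP reporter, 3,000/well, plated overnight, given luciferin plus IBMX (each 0.5 mM as added) for 1 h at 37 °C, then compound for 1 h at 37 °C. Luminescence was read after 15 min at room temperature.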
FUS yeast rescue = qHTS for Suppressors of FUS Proteinopathy: Primary screen using FUS-linked yeast assay. Potency, µM (highest dose often 76.6 µM), hits mostly activators. actives 0.24% (n = 390,000). S. cerevisiae FUS-expressing, growth rescue, OD600, 24 h; note: nearly all actives have a fitted effect of over 55% in size
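Yeast expressing FUS under galactose induction, OD 0.005 in 2% galactose medium; compounds in a dilution series, 24 h at 30C. Growth rescue by absorbance at 600 nm; CP55940 positive control, DMSO negative.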
Abeta yeast res = qHTS for compounds that reverse cellular toxicity of Amyloid beta (A-beta) peptide in yeast: Primary Screen; yeast expressing A-beta42, growth rescue, OD600, 48 h; response scale: 0% DMSO, 100% iron-clioquinol control; Potency, µM (doses to about 46.1 µM), hits mostly activators; actives 0.063% (n = 410,000); AID 1347071, 2019; note: nearly all actives have a fitted effect of over 55% in size
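Growth rescue measured by 600 nm absorbance after 48 h yeast culture at 30 C with compound. Values normalized between DMSO and an equimolar ferric chloride plus clioquinol control.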
aSyn rescue = qHTS of alpha-syn Inhibitors; actives 0.14% (n = 370,000); AID 652106, 2013; Yeast expressing alpha-synuclein, growth rescue, BacTiter-Glo, 24 h; Potency, µM (doses to about 46.1 µM), actives largely listed as activators; note: nearly all actives have a fitted effect of over 65% in size
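Screening used galactose-induced yeast with toxic alpha-synuclein levels, exposed to compound for 24 hr at 30 deg C. Cell growth, read with BacTiter-Glo luminescence, gave the measured signal.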
LDHA block = qHTS assay for inhibitors of human lactate dehydrogenase | purified LDHA, NADH/diaphorase-resazurin fluorescence; active compounds read low | L-lactate dehydrogenase A chain (Homo sapiens), P00338 | activity change, % (values are at about 110 or 230 µM) | actives 0.15% (n = 480,000); in the data active = activity change below about -30%; inconclusive = mostly about -25% to -30%
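Resorufin fluorescence (ex540/em590), read at 0 and 20 min after diaphorase/resazurin addition, reports the NADH left after a 5 min room-temperature reaction of 2 nM human LDH5 with 0.06 mM NADH and 0.2 mM pyruvate.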
Numbers stand for hits; – = inactive; ? = inconclusive; · = no result given; ! = not confirmed by another sample; [ ] = remark or other dose. Unless noted, calls come from the whole dose curve; as a rule, active = well fitted curve in the direction sought with a large enough effect; inconclusive = small, poorly fitted or top-dose-only effect, or another doubt; inactive = no such curve, though single readings can be large; an effect the other way counts as inactive or inconclusive.

SMILES | TDP-43 yeast inh | PTHR1 ag | FUS yeast rescue | Abeta yeast res | aSyn rescue | LDHA block
CCCc1cnc(N2CCN(C(=O)c3ccccc3)CC2)nc1 | 11µM | – | – | – | – | –
COc1cccc(NC(=O)c2nc(S(C)(=O)=O)ncc2Cl)c1 | ? | – | – | – | – | –
Clc1cccc(Cc2c(-c3cccc(Br)c3)nc3ccc(Cl)cn23)c1 | ? | – | – | – | – | –
C#CCNC(=O)c1cc(-c2ccccc2)nc2ccccc12 | · | · | · | · | · | –
O=c1[nH]c2ccccc2c(-c2ccccc2)c1Sc1nc2ccccc2s1 | · | · | · | · | · | –
CCOC(=O)c1ccc(Nc2nc3ccccc3nc2NS(=O)(=O)c2ccc(F)cc2)cc1 | · | · | · | · | · | –
Cc1ccccc1CSc1nnc(-c2cccs2)n1Cc1ccco1 | – | – | – | – | – | –
CC(C)(C)c1ccc(C2CCCN2CC(=O)N2CCCCC2)cc1 (stereo not given) | · | · | · | · | · | –
CC(C)=CC(=O)Nc1cccc2c1CCCC2 | · | · | · | · | · | –
Cc1cc(S(=O)(=O)N2CCN(c3ccccc3C)CC2)ccc1F | – | – | – | –[9.22 µM] | – | –
COC(=O)C1=C(N)Oc2cc(C)n(C)c(=O)c2C1c1cccc(OC)c1 (stereo not given) | · | · | · | · | · | –
N/C(Cc1cccc2ccccc12)=N\OC(=O)COc1ccccc1 | 22µM | – | · | – | – | –
O=C(c1ccc(Br)o1)N1CCN(c2ccc(F)cc2)CC1 | 12.6µM | – | – | – | – | –
Cc1[nH]c2ccccc2c1C(=O)C(=O)Nc1ccccc1C(C)C | · | · | · | · | · | –
CN=c1scc(-c2cccs2)n1/N=C/c1ccc(O)c(O)c1O | –[0.397 µM] | – | 31.6µM | – | – | –
COc1cc(C(=O)NC(=S)Nc2ccccc2N2CCOCC2)cc(OC)c1OC | – | – | – | – | – | –
CCCNC(=O)c1cccc(NC(=O)CCc2ccccc2)c1 | · | · | · | · | · | –
Cc1ccc(N2C(=O)[C@@H]3[C@H](C2=O)[C@H]2C=C(C(=O)c4ccccc4)C=CN2[C@@H]3C(=O)c2ccc(Cl)cc2)cc1 | – | – | 28µM | – | – | –
COc1ccc(O)c(-c2cc(-c3ccc(F)cc3)n[nH]2)c1 | ? | – | – | – | – | –
COc1ccccc1-c1cc(NC(C)=O)c2ncc(-c3cccc(C(F)(F)F)c3)n2c1 | ? | – | – | – | – | –
O=C(O)C(c1c(-c2ccccc2)[nH]c2ccccc12)N1CCN(Cc2cccnc2)CC1 (stereo not given) | · | · | · | · | · | –
COc1ccc(C(CNC(=O)CN2CCNC(=O)C2)c2c[nH]c3ccccc23)cc1 (stereo not given) | · | · | · | · | · | –
O=C(CSc1ccc(Cl)cc1)c1ccco1 | – | – | – | – | – | –
Cc1ccc(C)c(NS(=O)(=O)c2ccc(-c3coc(C)n3)cc2)c1 | 12.6µM | – | – | – | – | –
CCc1ccc(NC(=O)CSc2nnc(-c3cccs3)n2-n2cccc2)cc1 | · | · | · | · | · | –
SMILES | TDP-43 yeast inh | PTHR1 ag | FUS yeast rescue | Abeta yeast res | aSyn rescue | LDHA block
Fc1ccc(-c2nc3ccc(Cl)cn3c2Cc2cccc(Cl)c2)cc1 | – | – | – | – | – | –
O=C(c1ccc(Nc2nc3ccccc3n3nnnc23)cc1)N1CCN(c2ccc(F)cc2)CC1 | 10µM | – | – | ? | · | –
CCCCNc1c(-c2ccc(OC)c(Sc3ccc(OC)cc3)c2)nc2cnccn12 | 31.6µM | – | ? | – | – | –
COCC(=O)Nc1ccc(F)cc1 | – | – | – | – | – | –
O=[N+]([O-])c1ccc(/C=N/NC(=S)Nc2ccccc2F)o1 | 12.6µM | – | – | – | – | –
CC(C)Cc1ccc(-c2cc(=O)[nH][nH]2)cc1 | 20µM | – | – | – | – | –
COC(C)C(=O)NCC(C)c1ccccc1 (stereo not given) | · | · | · | · | · | –
COc1ccc(OCC(=O)Nc2ccccc2N2CCCCC2)cc1 | 11.2µM | – | – | – | – | –
Cc1ccc(NC(=O)CN(C)C(=O)c2ccc(S(=O)(=O)Nc3ccc(Cl)cc3)cc2)cc1 | · | · | · | · | · | –
CCc1nc2ccc(C(=O)N3CCN(c4ccccc4F)CC3)cc2nc1CC | 20µM! | – | ? | – | – | –
Nc1ccc(N=Cc2ccc(Cl)cc2Cl)cc1Cl | · | · | · | · | · | –
Cc1ccc2ccc(C(Nc3ccccc3)c3ccc(Cl)cc3)c(O)c2n1 (stereo not given) | 5.62µM | – | – | 15.8µM | ? | –
COc1ccc(CC(=O)Nc2ccc(C(=O)Nc3ccccc3C(=O)O)cc2)cc1OC | – | – | – | – | – | -37
Cc1nc(Cl)c(C(=O)NC(=O)NCc2ccccc2)c(C)c1Cl | 14µM | – | – | – | – | –
O=C(c1c[nH]c(C(=O)N2CCN(c3ccccc3F)CC2)c1)c1cccc(Cl)c1Cl | 25.1µM | – | – | 3.16µM | ? | –
Clc1cccc(N2CCN(c3ncnc4c3nc3n4CCCCC3)CC2)c1 | 18µM | – | ? | – | · | –
CC(=O)CSc1nnc2c3ccccc3nc(C(C)(C)C)n12 | 14.1µM | – | – | – | – | –
Cc1ccc(CCC(=O)Nc2ccc(Br)cc2)o1 | – | – | – | – | – | –
COc1cccc2c1C(=O)c1c(O)c3c(c(O)c1C2=O)C[C@](O)(C(C)=O)C[C@H]3O[C@@H]1C[C@@H](N)[C@@H](O)[C@@H](C)O1 | – | – | – | – | 11.2µM | –
CSc1ccccc1OCc1cc(C(=O)NCc2cnc(C)cn2)no1 | 11.2µM | – | – | – | – | –
O=C(NC1CCS(=O)(=O)C1)c1cc(-c2ccco2)on1 (stereo not given) | · | · | · | · | · | –
CC(C)(C)C(=O)NC(=S)NNC(=O)c1ccc(Cl)cc1Cl | – | – | – | – | 5µM | –
O=C(COC(=O)c1n[nH]c(=O)c2ccccc12)Nc1cccc(S(=O)(=O)N2CCOCC2)c1 | – | – | 40µM | – | – | –
Cc1cccc(C(=O)N2CCC(=O)N([C@H](COCc3ccc(Cl)cc3)Cc3ccccc3)CC2)c1 | 16µM | – | ? | – | – | –
CCCCCOc1ccc(OC(=O)c2ccncc2)cc1 | 35µM | – | – | – | – | –
SMILES | TDP-43 yeast inh | PTHR1 ag | FUS yeast rescue | Abeta yeast res | aSyn rescue | LDHA block
Cc1nc2ccc(NC(=O)CC3CCCC3)cc2s1 | · | · | · | · | · | –
O=c1cc(O)c2sc3nc(C45CC6CC(CC(C6)C4)C5)cc(C(F)(F)F)c3c2[nH]1 | · | · | · | · | · | –
Cc1c(C(=O)NCc2ccc3c(c2)OCO3)oc2ccc(Br)cc12 | – | – | – | – | – | –
CC(=O)Nc1ccc(Nc2nc3ccccc3nc2NS(=O)(=O)c2ccccc2)cc1 | 20µM | – | ? | – | – | –
Cc1nn(Cc2cc(C(=O)O)c3ccccc3n2)c(C)c1Cl | · | · | · | · | · | –
COc1cccc(CN2c3ccc(Br)cc3C(=O)CS2(=O)=O)c1 | 15.8µM | – | ? | – | – | –
COc1ccc(OCC(=O)Nc2cccc(-c3nc4cc(C)ccc4o3)c2C)cc1 | · | · | · | · | · | –
